Source: PubChem (several laboratories)
PolyA inhibitor – polyadenylation inhibitors in yeast reporter cells, primary screen, luminescence, S. cerevisiae; activity score, % at 12 µM; hit rate 0.02% among 300,000; S. cerevisiae SKY197-pL101 polyadenylation reporter, beta-gal luminescence; efflux-impaired pdr1/pdr3 knockout yeast; score 100 = 6 SD above DMSO; AID 1875, 2009;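 active means lowest replicate activity score at least 50, where 100 means six control SD above control mean; inconclusive means lowest score under 50 but half or more replicates reach 50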;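 further: yeast exposed to compound for 9 h at 30 °C; higher score means more reporter readthrough which indicates perturbed polyadenylation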
hcDAF12 agonist – H. contortus DAF-12 nuclear receptor activators, primary screen, cell-based, luminescence, HEK293, lit1-tk-luc reporter; HEK293 hcDAF-12 lit1-tk-luc reporter; 0% DMSO, 100% Δ7-dafachronic acid; activation, % at 6.8 µM; hit rate 1.4% among 370,000; AID 652067, 2013;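 active means activation above the mean of all tested compounds plus 3 SD, cut at about 5.5% in these data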
DAX1 inh-1 – DAX1 (NR0B1) inhibitors, primary screen, cell-based, HEK293, Gal4-DAX1, luciferase luminescence | HEK293 Gal4-DAX1 luciferase reporter | hit rate 0.99% among 340,000 | inhibition, % at 6.75 µM | AID 504766, 2011;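 active means inhibition above the mean over all tested compounds plus 3 SD, cut at about 4.2% in these data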;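 further: inhibition shows as a rise in luminescence from relieved DAX1 repression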
ssDAF-12 act – S. stercoralis DAF-12 nuclear receptor activators, primary screen, cell-based, luminescence, HEK293, GRIP1 co-expression, lit1-tk-luc. HEK293 ssDAF-12/GRIP1 lit1-tk-luc reporter; % of 3 µM dafachronic acid response. hit rate 1% among 370,000. AID 652126, 2013. activation, % at 6.8 µM. Nuclear hormone receptor DAF-12 (Strongyloides stercoralis);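 active means activation above the mean over all tested compounds plus 3 SD, cut at about 0.9% in these data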
hgDAF12 agonist – H. glycines DAF-12 receptor agonists, primary screen, cell-based, luminescence, HEK293, GAL4 fusion, UAS-luciferase. Nuclear hormone receptor DAF-12 (Heterodera glycines), GAL4 fusion. HEK293 GAL4-hgDAF12 UAS-luciferase reporter, agonist luminescence; normalized to butyrate control. activation, % at 6.8 µM. hit rate 1.8% among 370,000. AID 687014, 2013;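 active means activation above a cutoff set at the mean of all screened compounds plus 3 SD, cut at about 10% in these data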
DAX1 inh-2 – DAX1 (NR0B1) inhibitors on StAR promoter, primary screen, cell-based, luminescence, SF-1 (NR5A1), full-length DAX-1; hit rate 1.1% among 370,000; inhibition, % at 6.8 µM; HEK293T StAR-luciferase reporter, SF-1/DAX-1 repression relief;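 active means inhibition above the mean over all tested compounds plus 3 SD, cut at about 3.6% in these data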;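 further: higher inhibition means more luminescence from relief of DAX-1 repression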
DAX1 inh confirm – DAX1 (NR0B1) inhibitors relieving SF-1 repression, confirmation, cell-based, luminescence, HEK293T, full-length DAX-1, SF-1 activated StAR promoter; shares compounds with DAX1 inh-2; HEK293T StAR-promoter luciferase reporter, SF-1/DAX-1 repression; inhibition, % at 6.8 µM; hit rate 87% among 2,400; AID 652134, 2013;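 active means inhibition above the average of every tested compound plus 3 SD, cut at about 3.8% in these data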
Target sequence (P51843 whole entry, looked up): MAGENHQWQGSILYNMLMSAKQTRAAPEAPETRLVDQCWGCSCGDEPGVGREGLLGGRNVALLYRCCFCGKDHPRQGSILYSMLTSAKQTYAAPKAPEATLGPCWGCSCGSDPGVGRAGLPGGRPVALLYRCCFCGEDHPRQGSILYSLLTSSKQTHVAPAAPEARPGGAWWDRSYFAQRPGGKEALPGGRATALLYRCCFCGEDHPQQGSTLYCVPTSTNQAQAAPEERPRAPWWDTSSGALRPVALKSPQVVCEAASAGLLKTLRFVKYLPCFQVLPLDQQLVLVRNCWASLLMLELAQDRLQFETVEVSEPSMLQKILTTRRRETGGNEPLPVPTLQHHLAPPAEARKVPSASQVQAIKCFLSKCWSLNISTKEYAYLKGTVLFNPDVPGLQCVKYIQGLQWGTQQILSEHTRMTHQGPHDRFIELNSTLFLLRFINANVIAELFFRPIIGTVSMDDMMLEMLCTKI
SF1 AF2mut Luc – StAR reporter signal changes without DAX1, counter-screen for DAX1 inhibitor project, cell-based, luminescence, AF-2 mutant SF-1, transactivation; shares compounds with DAX1 inh-2; HEK293 StAR-luciferase, SF-1 AF2 mutant; inhibition, % at 6.8 µM; hit rate 78% among 2,400;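 active means inhibition above the mean of all tested compounds plus 3 SD, cut at about 3% in these data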
A number is an active result; . = inactive; ? = inconclusive; / = not tested or not shown. Sampled rows, rich in hits. Any-hit rate of the full collection: about 4.1%.

SMILES	PolyA inhibitor	hcDAF12 agonist	DAX1 inh-1	ssDAF-12 act	hgDAF12 agonist	DAX1 inh-2	DAX1 inh confirm	SF1 AF2mut Luc
C=CCOc1c(Br)cc(/C=N/Nc2ccc(C(=O)O)cc2)cc1OCC	.	.	.	.	12	7.3	13	8.7
Cc1cc(Oc2cccnc2)ccc1NC(=O)CCc1c[nH]c2ccccc12	/	.	/	.	.	.	/	/
CCOc1cc(/C=N/NC(=O)c2ccccn2)ccc1OC(=O)c1ccc(F)cc1	.	.	.	.	.	6.1	.	4.7
N#CCC(=O)N/N=C\c1cccc(OC/C=C/c2ccccc2)c1	.	.	.	.	11	13	14	6.9
Cc1ccnc(NC(=O)CC(NC(=O)c2ccccc2Cl)c2ccccc2)c1 (stereo not given)	.	.	.	.	11	6.1	7.0	7.0
O=C1CC(c2ccccc2)CC2=C1C1(CCCC1)N=C(Nc1nc3ccccc3o1)N2 (stereo not given)	/	.	/	.	.	4.5	.	.
COc1ccc(C2CC(=O)c3cnc(N4CCc5ccccc54)nc3C2)c(OC)c1 (stereo not given)	.	/	/	/	/	/	/	/
Nc1ccc(C(=O)OCc2nc3ccccc3s2)cc1	.	.	.	.	.	.	/	/
COc1ccc2oc(C(=O)NN3C(C)CCCC3C)c(C)c2c1 (stereo not given)	.	.	.	.	.	.	/	/
CC(=O)Nc1ccc(C(=O)NCC2(N3CCCCC3)CCCCC2)cc1	.	.	.	.	.	4.6	5.3	3.0
COC(=O)c1ccc(NC(=O)c2ccc(NS(=O)(=O)c3cccc4cccnc34)cc2)cc1	.	/	.	/	/	/	/	/
O=C(NCC1(N2CCCCC2)CCCCC1)c1cccc(S(=O)(=O)Nc2ccc(F)cc2)c1	/	.	.	.	.	5.0	5.2	.
CC(c1ccccc1)N1CC[C@H]2C=CC[C@@H](C(=O)Nc3cccc(Cl)c3)[C@H]2C1=O (stereo not given in full)	/	.	/	.	.	/	/	/
O=C(CSc1nnc(-c2cccs2)o1)N1CCOCC1	.	.	.	.	.	.	/	/
CCOC(=O)CC[C@H]1CC[C@]2(CCCN(C(=O)c3ccccc3)C2)O1	/	.	/	.	.	.	/	/
O=C(Nc1ccccc1F)c1ccc(C(=O)c2ccccc2)cc1	.	.	.	.	12	4.7	7.0	4.4
Clc1ccc(-c2cn3cc(Br)ccc3n2)cc1Cl	.	14	.	3.0	23	8.0	13	5.2
O=C(NCCc1cccc(Cl)c1)c1cccs1	.	.	.	.	11	4.5	6.6	3.8
COc1cccc(CNC(=S)OC2CCC23CCC(c2ccccc2)CC3)c1 (stereo not given)	/	.	/	.	.	.	/	/
OC(c1ccccc1)(c1ccccc1)C1CCN(CCCOc2cccc(C(F)(F)F)c2)CC1	/	.	/	.	.	.	/	/
CC1=C(/C=C/C(C)=C/C=C/C(C)=C\C(=O)O)C(C)(C)CCC1	.	.	.	.	.	5.9	18	7.5
CCC(c1nnnn1-c1ccc2c(c1)OCCO2)N1CCN(CC)CC1 (stereo not given)	/	.	/	.	.	5.4	.	.
Cc1ccc2occ(/C=N/NC(=O)c3ccccc3O)c(=O)c2c1	.	6.4	.	.	.	10	7.3	7.6
COc1ccc(O)c(C(=O)CC(=O)c2cccnc2)c1	/	.	.	.	.	6.5	7.3	6.9
CC(=O)c1c(C)[nH]c(C(=O)Nc2ccc(C)c(S(=O)(=O)N(C)C)c2)c1C	.	.	.	1.0	10	13	15	6.7
SMILES	PolyA inhibitor	hcDAF12 agonist	DAX1 inh-1	ssDAF-12 act	hgDAF12 agonist	DAX1 inh-2	DAX1 inh confirm	SF1 AF2mut Luc
Cc1cc(NC(=O)c2ccc(S(=O)(=O)N(C)C)cc2)no1	.	.	.	.	.	.	/	/
O=C(CSc1nnc(-c2ccccn2)n1-c1ccccc1)Nc1cccc2ccccc12	/	.	/	.	.	.	/	/
Cc1cc(N)n(-c2ccc([N+](=O)[O-])cc2)n1	.	.	.	.	.	.	/	/
Cc1cc(Cl)c2oc(C(=O)N(C)C3CCOC3)c(C)c2c1 (stereo not given)	.	.	.	.	.	6.6	7.5	.
Cc1ccc(Nc2n[nH]c(=S)s2)cc1F	/	.	.	.	.	5.4	4.3	2.9
CC(=O)Nc1ccc(-c2ccnc3c2CC(C(=O)NCc2ccco2)O3)cc1 (stereo not given)	/	.	/	.	.	4.7	11.5	.
CCOc1ccc(CCNC(=O)COn2nnc3ccc(S(=O)(=O)N4CCOCC4)cc32)cc1OCC	.	.	.	.	.	.	/	/
O=c1[nH]c(COc2ccc(Br)cc2Cl)nc2ccccc12	.	.	.	.	.	7.4	7.7	4.8
CCCCCCC[C@@H](C/C=C/CCC(=O)N(C)C/C(=C/Cl)C/C(=C\C(=O)N1CC(OC)=CC1=O)OC)OC	/	.	.	.	.	19	6.2	.
Cc1ccc2oc(C(=O)NCCCN3CCOCC3)c(C)c2c1	.	.	.	.	11	6.6	8.9	7.6
O=C(c1ccccc1OCc1ccccc1)N(Cc1ccccn1)CC1CCCO1 (stereo not given)	/	.	/	.	.	.	/	/
C/C(Cc1ccccc1)=N\NC(=O)c1ccccn1	.	.	.	.	12	8.5	.	.
Clc1ccccc1N1CCN(Cc2c[nH]c3ccccc23)CC1	.	.	.	.	.	.	/	/
O=C(NCc1ccccn1)c1cccc(S(=O)(=O)N2CCCCC2)c1	/	.	.	.	.	4.7	.	.
Cc1ccc(CNC(=O)c2ccc(N3CCC4(CC3)CC(c3ccccc3)=NO4)c(NC(=O)c3ccc(Cl)c([N+](=O)[O-])c3)c2)cc1	.	.	.	.	.	.	/	/
O=C(O)c1cccc(N/N=C/c2ccc(F)c(F)c2)c1	.	.	.	.	.	5.0	11	7.2
COC(=O)[C@]12C[C@H](CC(=O)NCc3cccc4ccccc34)C(=O)N(Cc3cccc4ccccc34)C1=C[C@H](COCc1ccccc1)O[C@@H]2C	/	.	/	.	.	.	/	/
